{"source": "PubChem BioAssay", "note": "Unmarked numbers belong to inactive results. How the calls were made is not given here.", "data": [{"system": "Aerobactin synthetase IucA (Klebsiella pneumoniae, hypervirulent)", "experiment": "biochemical IucA inhibition screen of LOPAC library by absorbance (AID 1346212);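 further: 100% = no compound wells and 0% = no enzyme wells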", "conditions": "IucA enzyme assay, absorbance (OD) readout; hits give low values;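 tested at 8 µM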", "units": {"remaining activity": "%"}, "values": [{"smiles": "O=C(O)/C(=C/c1c(C(=O)O)[nH]c2cc(Cl)cc(Cl)c12)c1ccccc1", "remaining activity": 117}, {"smiles": "Clc1nccc2c1ccc1ccccc12", "remaining activity": 109}, {"smiles": "CCc1cccc(N(C)C(N)=Nc2cccc3ccccc23)c1", "remaining activity": 96.2}, {"smiles": "COc1ccc2c(c1OC)C(=O)O[C@@H]2[C@H]1c2c(cc3c(c2OC)OCO3)CCN1C", "remaining activity": 112}, {"smiles": "Clc1ccc(N2CCN(Cc3c[nH]c4ncccc34)CC2)cc1", "remaining activity": 92}, {"smiles": "CO[C@@]1(NC(=O)CSCC#N)C(=O)N2C(C(=O)O)=C(CSc3nnnn3C)CS[C@@H]21", "remaining activity": 118}, {"smiles": "COCCCC/C(=N\\OCCN)c1ccc(C(F)(F)F)cc1", "remaining activity": 100}, {"smiles": "CN1CCN(c2nc3cc(C(F)(F)F)ccc3n3cccc23)CC1", "remaining activity": 94.3}, {"smiles": "OC[C@H]1O[C@@H](n2cnc3c(NCCc4ccccc4)ncnc32)[C@H](O)[C@@H]1O", "remaining activity": 92.7}, {"smiles": "C[C@]12C=CC(=O)C=C1CC[C@@H]1C2=CC[C@]2(C)[C@@H](C(=O)CN3CCN(c4cc(N5CCCC5)nc(N5CCCC5)n4)CC3)CC[C@@H]12", "remaining activity": 102}, {"smiles": "CC(=O)O[C@H]1C(=O)[C@@]2(C)[C@H]([C@H](OC(=O)c3ccccc3)[C@]3(O)C[C@H](OC(=O)[C@H](O)[C@@H](NC(=O)c4ccccc4)c4ccccc4)C(C)=C1C3(C)C)[C@]1(OC(C)=O)CO[C@@H]1C[C@@H]2O", "remaining activity": 94.8}, {"smiles": "O=C(O)C1CCCN(CCC=C(c2ccccc2)c2ccccc2)C1", "note": "(stereo not given)", "remaining activity": 86.8}, {"smiles": "COc1ccc2c(c1)c(CC(=O)O)c(C)n2C(=O)c1ccccc1", "remaining activity": 111}, {"smiles": "COc1ccccc1N1CCN(CC(O)COc2cccc3ccccc23)CC1", "note": "(stereo not given)", "remaining activity": 96.1}, {"smiles": "COc1cc(-c2ccc(=O)[nH]n2)ccc1OC(F)F", "remaining activity": 119}, {"smiles": "CNC(=O)[C@H]1O[C@@H](n2cnc3c(N)ncnc32)C(O)[C@H]1O", "note": "(stereo not given in full)", "remaining activity": 129}, {"smiles": "CC(C)C[C@H](NC(=O)[C@H]1O[C@@H]1C(=O)O)C(=O)NCCCCN=C(N)N", "remaining activity": 115}, {"smiles": "CCC(=O)N1CCN(C(=O)c2ccccc2)CC1", "remaining activity": 122}, {"smiles": "CN1CC(O)C(O)C(O)C1CO", "note": "(stereo not given)", "remaining activity": 105}, {"smiles": "O=C1N=c2cc(Cl)c(Cl)cc2=NC1=O", "remaining activity": 110}, {"smiles": "C=C[C@@]1(C)CC(=O)[C@]2(O)[C@@]3(C)[C@@H](O)CCC(C)(C)[C@@H]3[C@H](O)[C@H](OC(C)=O)[C@@]2(C)O1", "remaining activity": 107}, {"smiles": "CC(C)[N+]1(C)[C@@H]2CC[C@H]1CC(OC(=O)C(CO)c1ccccc1)C2", "note": "(stereo not given in full)", "remaining activity": 118}, {"smiles": "Cc1ccc(=O)n(-c2ccccc2)c1", "remaining activity": 120}, {"smiles": "Oc1ccc(-c2nc(-c3ccc(F)cc3)c(-c3ccncc3)[nH]2)cc1", "remaining activity": 119}, {"smiles": "COc1cccc(NC(=O)/C=C/c2ccc(Cl)cc2)c1", "remaining activity": 101}, {"smiles": "COc1cc([C@@H]2c3cc4c(cc3[C@@H](O[C@@H]3O[C@@H]5CO[C@@H](C)O[C@H]5[C@H](O)[C@H]3O)[C@H]3COC(=O)[C@H]23)OCO4)cc(OC)c1O", "remaining activity": 127}, {"smiles": "CCOC(=O)c1ncn2c1CN(C)C(=O)c1cc(F)ccc1-2", "remaining activity": 100}, {"smiles": "Nc1ccc2c3c(cccc13)C(=O)NC2=O", "remaining activity": 112}, {"smiles": "Cn1c(=O)[nH]c2ncn(C)c2c1=O", "remaining activity": 113}, {"smiles": "COc1ccc(C(=O)NCc2cccnc2)cc1C(=O)NCc1cccnc1", "remaining activity": 103}, {"smiles": "Cc1cc(C)c(/C=C2\\C(=O)Nc3ccccc32)[nH]1", "remaining activity": 118}, {"smiles": "O=Nc1c(-c2c(O)[nH]c3cc(Br)ccc23)[nH]c2ccccc12", "remaining activity": 113}, {"smiles": "Cc1oncc1C(=O)Nc1ccc(C(F)(F)F)cc1", "remaining activity": 110}, {"smiles": "CC(C)(C)c1cc(/C=C(\\C#N)C(N)=S)cc(C(C)(C)C)c1O", "remaining activity": 97.1}, {"smiles": "NC(=O)c1ccccc1", "remaining activity": 109}, {"smiles": "CC(=O)Oc1cc(C(C)C)c(OCCN(C)C)cc1C", "remaining activity": 118}, {"smiles": "CC[n+]1c(/C=C/C=C2/N(C)c3ccccc3C2(C)C)sc2ccccc21", "remaining activity": 93.2}, {"smiles": "COc1cccc(OC)c1OCCNCC1CSc2ccccc2O1", "note": "(stereo not given)", "remaining activity": 114}, {"smiles": "O=C(Cc1ccc(Cl)c(Cl)c1)OCCN1CCCC1", "remaining activity": 117}, {"smiles": "O=C1c2ccccc2-c2n[nH]c3cccc1c23", "remaining activity": 88.6}]}]}
